# Measured values taken from paper PMC5540273 (PLoS ONE, 2017).
# Read-outs that look alike come from different tables or passages of the source.
# How the values were obtained:
# GRK3 = system: T1, GRK3; details: concentration: 1 μM, replicates: in singlicate; n = 1
# T1 construct: gene ADRBK2
# GRK4 = details: concentration: 1 μM, replicates: in singlicate; n = 1
# GRK7 = details: concentration: 1 μM, replicates: in singlicate; n = 1
# GSK3A = details: concentration: 1 μM, replicates: in singlicate; n = 1
# GSK3B = details: n = 1
# HASPIN = system: T2, HASPIN; details: concentration: 1 μM, replicates: in singlicate; n = 1
# T2 construct: gene GSG2
# HCK = details: concentration: 1 μM, replicates: in singlicate; n = 1
# HIPK1 = details: concentration: 1 μM, replicates: in singlicate; n = 1
# HIPK2 = details: concentration: 1 μM, replicates: in singlicate; n = 1
# HIPK3 = details: concentration: 1 μM, replicates: in singlicate; n = 1
# HIPK4 = details: concentration: 1 μM, replicates: in singlicate; n = 1
# HPK1 = details: concentration: 1 μM, replicates: in singlicate; n = 1
# HUNK = details: concentration: 1 μM, replicates: in singlicate; n = 1
# ICK = details: concentration: 1 μM, replicates: in singlicate; n = 1
# IGF1R = details: concentration: 1 μM, replicates: in singlicate; n = 1
# IKK-alpha = system: T3, IKK-alpha; details: concentration: 1 μM, replicates: in singlicate; n = 1
# T3 construct: gene CHUK
# IKK-beta = system: T4, IKK-beta; details: concentration: 1 μM, replicates: in singlicate; n = 1
# T4 construct: gene IKBKB
# IKK-epsilon = system: T5, IKK-epsilon; details: concentration: 1 μM, replicates: in singlicate; n = 1
# T5 construct: gene IKBKE
# INSRR = details: concentration: 1 μM, replicates: in singlicate; n = 1
# INSR = details: concentration: 1 μM, replicates: in singlicate; n = 1
# [1] = concentration: 1 μM, replicates: in singlicate
# 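Note: KINOMEscan kinase panel screen.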
compound,measurement,setting,value
O=C(Nc1n[nH]c2nc(-c3cccs3)c(Br)cc12)C1CCCC1 [SB-743341],%Inh,GRK3,24%
same,%Inh,GRK4,33%
same,%Inh,GRK7,11%
same,%Inh,GSK3A,96.6%
same,%Inh,GSK3B; 1 µM,81%
same,%Inh,HASPIN,0%
same,%Inh,HCK,8%
same,%Inh,HIPK1,20%
same,%Inh,HIPK2,25%
same,%Inh,HIPK3,52%
same,%Inh,HIPK4,4%
same,%Inh,HPK1,14%
same,%Inh,HUNK,23%
same,%Inh,ICK,65%
same,%Inh,IGF1R,3%
same,%Inh,IKK-alpha,0%
same,%Inh,IKK-beta,0%
same,%Inh,IKK-epsilon,4%
same,%Inh,INSRR,26%
same,%Inh,INSR,2%
Cc1ccc(NC(=O)Nc2ccccc2F)cc1-c1ccc(C(=O)Nc2ccncc2)cc1 [GSK1398477],%Inh,GRK3,0%
same,%Inh,GRK4,30%
same,%Inh,GRK7,0%
same,%Inh,GSK3A,25%
same,%Inh,GSK3B; [1],3%
same,%Inh,HASPIN,0%
same,%Inh,HCK,0%
same,%Inh,HIPK1,0%
same,%Inh,HIPK2,0%
same,%Inh,HIPK3,10%
same,%Inh,HIPK4,0%
same,%Inh,HPK1,44%
same,%Inh,HUNK,31%
same,%Inh,ICK,18%
same,%Inh,IGF1R,0%
same,%Inh,IKK-alpha,0%
same,%Inh,IKK-beta,6%
same,%Inh,IKK-epsilon,19%
same,%Inh,INSRR,11%
same,%Inh,INSR,16%
COc1cccc(CNC(=O)NC2CCN(c3ccnc(Nc4ccc(F)cc4)n3)C2)c1 (stereo not shown) [GSK1379723],%Inh,GRK3,37%
same,%Inh,GRK4,6%
same,%Inh,GRK7,5%
same,%Inh,GSK3A,11%
same,%Inh,GSK3B; [1],13%
same,%Inh,HASPIN,0%
same,%Inh,HCK,0%
same,%Inh,HIPK1,0%
same,%Inh,HIPK2,0%
same,%Inh,HIPK3,36%
same,%Inh,HIPK4,0%
same,%Inh,HPK1,40%
same,%Inh,HUNK,0%
same,%Inh,ICK,21%
same,%Inh,IGF1R,4%
same,%Inh,IKK-alpha,44%
same,%Inh,IKK-beta,14%
same,%Inh,IKK-epsilon,0%
same,%Inh,INSRR,18%
same,%Inh,INSR,0%
CCCCc1nn2ncccc2c1-c1ccnc(NC2CC2)n1 [GW684374],%Inh,GRK3,17%
same,%Inh,GRK4,0%
same,%Inh,GRK7,0%
same,%Inh,GSK3A,4%
same,%Inh,GSK3B; [1],1%
same,%Inh,HASPIN,0%
same,%Inh,HCK,0%
same,%Inh,HIPK1,0%
same,%Inh,HIPK2,0%
same,%Inh,HIPK3,8%
same,%Inh,HIPK4,0%
same,%Inh,HPK1,3%
same,%Inh,HUNK,2%
same,%Inh,ICK,7%
same,%Inh,IGF1R,0%
same,%Inh,IKK-alpha,0%
same,%Inh,IKK-beta,3%
same,%Inh,IKK-epsilon,0%
same,%Inh,INSRR,0%
same,%Inh,INSR,0%
COc1nccc(-c2c(-c3ccc(F)cc3)ncn2CCCN2CCOCC2)n1 [SB-282852],%Inh,GRK3,14%
same,%Inh,GRK4,23%
same,%Inh,GRK7,37%
same,%Inh,GSK3A,17%
same,%Inh,GSK3B; [1],10%
same,%Inh,HASPIN,0%
same,%Inh,HCK,0%
same,%Inh,HIPK1,46%
same,%Inh,HIPK2,76%
same,%Inh,HIPK3,0%
same,%Inh,HIPK4,0%
same,%Inh,HPK1,21%
same,%Inh,HUNK,0%
same,%Inh,ICK,16%
same,%Inh,IGF1R,0%
same,%Inh,IKK-alpha,26%
same,%Inh,IKK-beta,21%
same,%Inh,IKK-epsilon,8%
same,%Inh,INSRR,0%
same,%Inh,INSR,0%
Cc1ccc(NC(=O)Nc2ccc(Cl)cc2)cc1-c1ccc(C(=O)Nc2ccncc2)cc1 [GSK1398472],%Inh,GRK3,17%
same,%Inh,GRK4,25%
same,%Inh,GRK7,0%
same,%Inh,GSK3A,0%
same,%Inh,GSK3B; [1],7%
same,%Inh,HASPIN,0%
same,%Inh,HCK,0%
same,%Inh,HIPK1,0%
same,%Inh,HIPK2,0%
same,%Inh,HIPK3,5%
same,%Inh,HIPK4,0%
same,%Inh,HPK1,43%
same,%Inh,HUNK,23%
same,%Inh,ICK,17%
same,%Inh,IGF1R,6%
same,%Inh,IKK-alpha,0%
same,%Inh,IKK-beta,8%
same,%Inh,IKK-epsilon,5%
same,%Inh,INSRR,0%
same,%Inh,INSR,0%
COc1ccc(Nc2nccc(N3CCC(NC(=O)c4cc5ccccc5s4)C3)n2)cc1 (stereo not shown) [GSK1379738],%Inh,GRK3,0%
same,%Inh,GRK4,0%
same,%Inh,GRK7,0%
same,%Inh,GSK3A,11%
same,%Inh,GSK3B; [1],14%
same,%Inh,HASPIN,24%
same,%Inh,HCK,0%
same,%Inh,HIPK1,0%
same,%Inh,HIPK2,0%
same,%Inh,HIPK3,7%
same,%Inh,HIPK4,0%
same,%Inh,HPK1,48%
same,%Inh,HUNK,0%
same,%Inh,ICK,10%
same,%Inh,IGF1R,0%
same,%Inh,IKK-alpha,21%
same,%Inh,IKK-beta,25%
same,%Inh,IKK-epsilon,28%
same,%Inh,INSRR,0%
same,%Inh,INSR,5%
NS(=O)(=O)c1cccc(N/C=C2\C(=O)Nc3ccc(S(=O)(=O)Cc4c(Cl)cccc4Cl)cc32)c1 [GSK398099],%Inh,GRK3,0%
same,%Inh,GRK4,0%
same,%Inh,GRK7,0%
same,%Inh,GSK3A,0%
same,%Inh,GSK3B; [1],20%
same,%Inh,HASPIN,4%
same,%Inh,HCK,0%
same,%Inh,HIPK1,0%
same,%Inh,HIPK2,0%
same,%Inh,HIPK3,12%
same,%Inh,HIPK4,0%
same,%Inh,HPK1,49%
same,%Inh,HUNK,0%
same,%Inh,ICK,15%
same,%Inh,IGF1R,0%
same,%Inh,IKK-alpha,0%
same,%Inh,IKK-beta,15%
same,%Inh,IKK-epsilon,26%
same,%Inh,INSRR,0%
same,%Inh,INSR,5%
O=C1NC(=O)C(c2ccc(Cl)cc2)=C1Nc1ccc(O)cc1 [SB-340867],%Inh,GRK3,0%
same,%Inh,GRK4,0%
same,%Inh,GRK7,0%
same,%Inh,GSK3A,29%
same,%Inh,GSK3B; 1 µM,0%
same,%Inh,HASPIN,9%
same,%Inh,HCK,0%
same,%Inh,HIPK1,0%
same,%Inh,HIPK2,0%
same,%Inh,HIPK3,0%
same,%Inh,HIPK4,0%
same,%Inh,HPK1,35%
same,%Inh,HUNK,0%
same,%Inh,ICK,0%
same,%Inh,IGF1R,0%
same,%Inh,IKK-alpha,0%
same,%Inh,IKK-beta,0%
same,%Inh,IKK-epsilon,0%
same,%Inh,INSRR,0%
same,%Inh,INSR,0%
COc1ccc(Nc2nccc(-c3ccc(NC(=O)c4cc5cc(F)ccc5[nH]4)cc3)n2)cc1 [GSK1229496],%Inh,GRK3,22%
same,%Inh,GRK4,0%
same,%Inh,GRK7,0%
same,%Inh,GSK3A,0%
same,%Inh,GSK3B; [1],0%
same,%Inh,HASPIN,41%
same,%Inh,HCK,0%
same,%Inh,HIPK1,0%
same,%Inh,HIPK2,0%
same,%Inh,HIPK3,0%
same,%Inh,HIPK4,0%
same,%Inh,HPK1,38%
same,%Inh,HUNK,0%
same,%Inh,ICK,0%
same,%Inh,IGF1R,0%
same,%Inh,IKK-alpha,0%
same,%Inh,IKK-beta,0%
same,%Inh,IKK-epsilon,8%
same,%Inh,INSRR,0%
same,%Inh,INSR,0%
Cc1nccc(-c2c(-c3ccc(F)cc3)ncn2CCCN2CCOCC2)n1.Cl [SB-282975],%Inh,GRK3,34%
same,%Inh,GRK4,0%
same,%Inh,GRK7,23%
same,%Inh,GSK3A,23%
same,%Inh,GSK3B; [1],17%
same,%Inh,HASPIN,23%
same,%Inh,HCK,8%
same,%Inh,HIPK1,0%
same,%Inh,HIPK2,0%
same,%Inh,HIPK3,14%
same,%Inh,HIPK4,50%
same,%Inh,HPK1,3%
same,%Inh,HUNK,16%
same,%Inh,ICK,39%
same,%Inh,IGF1R,3%
same,%Inh,IKK-alpha,14%
same,%Inh,IKK-beta,12%
same,%Inh,IKK-epsilon,0%
same,%Inh,INSRR,11%
same,%Inh,INSR,3%
